# In PubChem BioAssay:
# Values joined by “and” are separate entries in the source; they are usually repeats but may differ in a detail not shown here. Equal entries are not always repeated. Where a structure was tested more than once in an assay, its records may differ in their call. Active and inactive are the calls of the source. Unless noted, no stated cut-off is given here; in the data, active means inhibition above about 80%; inactive means the rest. Where a SMILES comes first, the peptide text is derived from it. The star is where a group is joined. Cbz = O=C(OCc1ccccc1)*
# Columns and labels:
# [1] = liver-stage malaria parasite growth inhibition, primary screen, cell-based, HepG2, luciferase luminescence, HepG2 viability (AID 624349; in the data active means parasite load remaining mostly below about 12%, no sharp cut-off; inactive means mostly above about 10%;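 further: 100% = mean of DMSO negative control wells on the same plate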); conditions: P. berghei liver stage in HepG2, luciferase luminescence, concentration not given here; parasite load remaining: stronger effect = lower value; viability: measured here: HepG2 viability without parasites
# [2] = kinase inhibitors against Plasmodium liver-stage infection, cell-based, known kinase inhibitor set, luminescence, hepatoma host viability (AID 624392; call rule not given here;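 further: infected cells incubated roughly two days before readout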); conditions: Plasmodium liver stage in hepatoma cells, luciferase luminescence, concentration not given here; liver cell % of control: measured here: host liver cell viability; parasite % of control: stronger effect = lower value
# [3] = LFS_MB_1R medulloblastoma cell growth inhibition, synergistic combos for chromothripsis tumors, cisplatin or BGB combos (AID 1671452); conditions: LFS_MB_1R medulloblastoma cells, stronger effect = higher value;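 further: cells exposed for 96 hours before readout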
# [4] = CRL2098 osteosarcoma cell growth inhibition, synergistic combos for chromothripsis tumors, BGB or cisplatin IC20 combos (AID 1671454); conditions: CRL2098 osteosarcoma cells, drug combinations, stronger effect = higher value;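 further: cells exposed for 96 h before readout; 0% = vehicle DMSO and 100% = killing by high DMSO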
# [5] = HD-MB03 medulloblastoma cell growth inhibition, synergistic combos for chromothripsis tumors, BGB or cisplatin IC20 combos (AID 1671455; in the data active means inhibition above about 83%;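 further: 0% = vehicle DMSO and 100% = high DMSO as cytotoxic control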); conditions: HD-MB03 medulloblastoma cells, stronger effect = higher value
# [6] = UWB1.289 ovarian carcinoma cell growth inhibition, synergistic combos for chromothripsis tumors, BGB or cisplatin combos (AID 1671456); conditions: UWB1.289 ovarian carcinoma cells, stronger effect = higher value;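 further: cells exposed to compound for four days; 0% = vehicle DMSO and 100% = killing by high DMSO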
# [7] = LFS_MB_2R medulloblastoma cell growth inhibition, synergistic combos for chromothripsis tumors, cisplatin combos (AID 1671457); conditions: LFS_MB_2R medulloblastoma cells, stronger effect = higher value;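 further: cells exposed to compound for four days before readout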
# [8] = UWB1.289_BRCA1 ovarian cancer growth, cell-based, BGB or cisplatin combinations (AID 1671459); conditions: UWB1.289 BRCA1 ovarian carcinoma, drug combinations, stronger effect = higher value
# [9] = human astrocyte viability loss, single and combined drugs, cytotoxicity control for chromothriptic childhood tumor combination screen, cell-based, BGB or cisplatin IC20 combos (AID 1671460); conditions: Human astrocytes, drug combinations, stronger effect = higher value;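 further: cells exposed to compounds for 96 hours before viability readout; 0% = vehicle and 100% = killing control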
# [10] = growth inhibition of CRL1545 osteosarcoma cells, cell-based, cisplatin and BGB IC20 combos (AID 1671464); conditions: stronger effect = higher value;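 further: cells exposed to compound for 96 hours before readout; 0% = vehicle DMSO and 100% = high DMSO killing control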
# [11] = biological target: NAD(+) hydrolase SARM1 (Homo sapiens) (UniProt Q6SZW1); assay: SARM1 TIR NADase inhibitors, cell lysate, NAD-Glo luminescence (AID 1508614;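 active means compound whose remaining NAD level is above about 45 nM, limit read from the data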); conditions: SAM-TIR HEK293T lysate NADase, at 1 µM, stronger effect = higher value
# Sequence of NAD(+) hydrolase SARM1 (Homo sapiens) (Q6SZW1 whole entry, looked up): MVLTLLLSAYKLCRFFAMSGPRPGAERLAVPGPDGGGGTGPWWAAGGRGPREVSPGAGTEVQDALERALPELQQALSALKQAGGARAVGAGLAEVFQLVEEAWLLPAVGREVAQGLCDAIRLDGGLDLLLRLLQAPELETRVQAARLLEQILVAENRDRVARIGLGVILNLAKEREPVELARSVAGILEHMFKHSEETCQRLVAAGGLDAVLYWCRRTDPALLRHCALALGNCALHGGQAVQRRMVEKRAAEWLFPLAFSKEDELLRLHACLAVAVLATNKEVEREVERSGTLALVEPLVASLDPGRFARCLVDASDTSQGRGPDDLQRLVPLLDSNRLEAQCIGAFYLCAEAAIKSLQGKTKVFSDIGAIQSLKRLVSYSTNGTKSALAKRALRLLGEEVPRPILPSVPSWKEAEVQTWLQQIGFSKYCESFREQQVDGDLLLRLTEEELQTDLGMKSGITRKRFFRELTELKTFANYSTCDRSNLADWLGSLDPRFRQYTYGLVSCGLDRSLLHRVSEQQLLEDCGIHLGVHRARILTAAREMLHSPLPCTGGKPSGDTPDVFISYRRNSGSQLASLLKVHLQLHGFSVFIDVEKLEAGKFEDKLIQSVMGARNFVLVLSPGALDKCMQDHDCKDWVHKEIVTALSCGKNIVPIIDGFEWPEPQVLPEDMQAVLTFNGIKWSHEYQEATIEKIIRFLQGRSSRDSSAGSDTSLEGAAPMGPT
# [12] = inhibitors of Cryptococcus chitosan production, flow cytometry, Cibacron Brilliant Red staining (AID 1347148; call rule not given here;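 further: compound exposure lasted three days at 37 degrees C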); conditions: Cryptococcus neoformans chitosan, stronger effect = lower value; at 10 µM unless noted
# [13] = hESC survival regulators, cell-based (AID 493140; call rule not given here;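 further: cells exposed to compounds for four days before counting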); conditions: human embryonic stem cell survival screen; stronger effect = higher value
# [14] = tested on: Hepatitis C virus NS3 helicase; assay: HCV NS3 helicase inhibitors, primary screen, biochemical, fluorescence polarization, LOPAC1280 library (AID 687035; in the data active means inhibition above about 37%); conditions: Purified HCV NS3 helicase, Cy5-dT15 ssDNA binding fluorescence polarization; stronger effect = higher value; concentration not given here
# [15] = Cy5 fluorescence quenching or enhancement artefacts, artefact control for HCV NS3 helicase inhibitor project, biochemical, LOPAC1280 (AID 687037; call rule not given here); conditions: Cy5-DNA-NS3h complex fluorescence interference counterscreen
# [16] = viability rescue of complex I mutant cybrids, primary screen, cell-based, galactose medium, ATP luminescence (AID 1645843;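 active means z-score of at least 1.8 in each of two replicates, scored against plate mean and spread of sample wells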;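 further: positive z means more ATP and so rescue of galactose-driven cybrid death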); conditions: complex I mutant cybrid cells, 72 h, stronger effect = higher value
# [17] = measured here: combination with BGB IC40, at 0.05 µM
# [18] = measured here: combination with cisplatin, at 0.5 µM
# [19] = measured here: combination with cisplatin, at 5 µM
# [20] = measured here: combination with BGB at IC20, at 0.5 µM
# [21] = measured here: combination with cisplatin at IC20, at 0.5 µM
# [22] = measured here: combo with BGB at IC20, at 0.5 µM
# [23] = measured here: combo with cisplatin at IC20, at 0.5 µM
# [24] = measured here: inhibition with BGB combination, at 0.05 µM
# [25] = measured here: inhibition with cisplatin combination, at 0.05 µM
# [26] = BGB combination, concentration series, at 5 µM
# [27] = cisplatin combination, concentration series, at 5 µM
# [28] = measured here: combo with BGB IC20, at 0.5 µM
# [29] = measured here: combo with cisplatin IC20, at 0.5 µM
# [30] = measured here: with BGB IC20 combination, at 0.5 µM
# [31] = measured here: with cisplatin IC20 combination, at 0.5 µM
smiles,measurement,setting,value
CC(=O)OC1C(C)OC(Oc2c(-c3ccc(O)cc3)oc3cc(O)cc(O)c3c2=O)C(O)C1OC(C)=O (stereo unspecified),parasite load remaining,[1],29.8% (inactive)
same,viability,[1],85%
CCC(=O)N1CCN(c2ccc(-n3c(=O)ccc4cnc5ccc(-c6cnc7ccccc7c6)cc5c43)cc2C(F)(F)F)CC1,liver cell % of control,[2],56.3% and 62.9% and 78.1%
C[C@@H]1CN(CC(=O)Nc2ccc3c(c2)Cc2cccc(-c4cc(=O)cc(N5CCOCC5)o4)c2S3)C[C@H](C)O1,inhibition,[3]; at 0.5 µM,-8.44% (inactive) and -21% (inactive)
same,inhibition,[3]; [17],3.35% and -5.52%
same,inhibition,[3]; [18],-14.6% and -41.1%
same,inhibition,[3]; [19],-56% and -92.8%
same,inhibition,[4]; at 0.5 µM,-44.4% (inactive) and -42.5% (inactive)
same,inhibition,[4]; [20],-21.5% and -30.1%
same,inhibition,[4]; [21],-75.7% and -79.9%
same,inhibition,[5]; at 0.5 µM,-12% (inactive) and -9.56% (inactive)
same,inhibition,[5]; [22],-14.5% and -20%
same,inhibition,[5]; [23],-16.9% and 0.275%
same,inhibition,[6]; at 0.5 µM,-15.2% (inactive) and 1.44% (inactive)
same,inhibition,[6]; [24],-5.12% and -6.06%
same,inhibition,[6]; [25],-21.5% and 20.1%
same,inhibition,[7]; at 0.5 µM,-9.09% (inactive) and -22.8% (inactive)
same,inhibition,[7]; [18],-17.7% and -28.5%
same,inhibition,[7]; [19],7.16% and -9%
same,inhibition,[8]; [26],-11.5% and 19.3%
same,inhibition,[8]; at 0.5 µM,-16.3% (inactive) and -2.61% (inactive)
same,inhibition,[8]; [27],-2.71% and 10.4%
same,inhibition,[9]; at 0.5 µM,-26.1% (inactive) and -28.5% (inactive)
same,inhibition,[9]; [28],-42.3% and -37.5%
same,inhibition,[9]; [29],-29% and -44.1%
same,inhibition,[10]; at 0.5 µM,5.04% (inactive) and -9.72% (inactive)
same,inhibition,[10]; [30],22% and -3.16%
same,inhibition,[10]; [31],-5.11% and -14.8%
same,inhibition,"[10]; single agent, at 0.05 µM",7.16% and -18.1%
same,inhibition,"[10]; single agent, at 5 µM",-20.2% and -4.99%
CC#CCn1c(N2CCC[C@@H](N)C2)nc2c1c(=O)n(Cc1nc(C)c3ccccc3n1)c(=O)n2C,remaining NAD,[11],10 nM (inactive)
CC(C)C[C@@H](C=O)NC(=O)[C@H](CC(C)C)NC(=O)[C@H](CC(C)C)NC(=O)OCc1ccccc1 (Cbz-Leu-Leu-Leu-aldehyde),fold fluorescence,[12],10.3 [at 105.1 µM] (inactive)
CC(C)(C)c1nc2c3cc[nH]c(=O)c3c3cc(F)ccc3c2[nH]1,parasite load remaining,[1],88% (inactive)
same,viability,[1],127%
same,liver cell % of control,[2],205% and 286% and 305%
same,parasite % of control,[2],128% (inactive) and 18.5% (inactive) and 5.35% (inactive)
CC(C)n1c(/C=C/[C@H](O)C[C@H](O)CC(=O)O)c(-c2ccc(F)cc2)c2ccccc21,parasite load remaining,[1],134% (inactive)
same,viability,[1],92.6%
CCCCC(C)(C)[C@H](O)/C=C/[C@H]1[C@H](O)CC(=O)[C@@H]1C/C=C\CCCC(=O)O,survival,[13],68.2 (inactive)
CC(C)c1nn(-c2c(Cl)cccc2Cl)c2nc(Cc3ccc(OCCO)cc3)[nH]c(=O)c12,parasite load remaining,[1],77.3% (inactive)
same,viability,[1],79.7%
O=C(Nc1cn[nH]c1-c1nc2ccc(CN3CCOCC3)cc2[nH]1)NC1CC1,liver cell % of control,[2],44.3% and 46.2% and 49.7%
same,parasite % of control,[2],0.367% (inactive) and 0.333% (inactive) and 0.278% (inactive)
C=CC(=O)Nc1cc2c(Nc3ccc(F)c(Cl)c3)ncnc2cc1C#CC(C)(C)N1CCN(C)CC1,liver cell % of control,[2],44% and 49.4% and 70.7%
same,parasite % of control,[2],0.362% (inactive) and 1.83% (inactive) and 6.99% (inactive)
COc1cc2nccc(Oc3ccc(NC(=O)NC4CC4)c(Cl)c3)c2cc1C(N)=O,liver cell % of control,[2],83.2% and 92.7% and 92.2%
same,parasite % of control,[2],3.46% (inactive) and 6.57% (inactive) and 21.7% (inactive)
Cc1[nH]c2ccccc2c1CCNCc1ccc(/C=C/C(=O)NO)cc1,inhibition,[3]; at 0.5 µM,93.3% (active) and 50.3% (inactive)
same,inhibition,[3]; [17],50.6% and -33.1%
same,inhibition,[3]; [18],94.8% and 59%
same,inhibition,[3]; [19],101% and 94.7%
same,inhibition,[4]; at 0.5 µM,96% (active) and 13.2% (inactive)
same,inhibition,[4]; [20],95% and 15.5%
same,inhibition,[4]; [21],96.9% and -1.5%
same,inhibition,[5]; at 0.5 µM,99.9% (active) and 93.8% (active)
same,inhibition,[5]; [22],99.8% and 96.6%
same,inhibition,[5]; [23],99.9% and 99.7%
same,inhibition,[6]; at 0.5 µM,82.2% (active) and 51.9% (inactive)
same,inhibition,[6]; [24],27.3% and -1.85%
same,inhibition,[6]; [25],42.8% and 21.6%
same,inhibition,[7]; at 0.5 µM,91.3% (active) and 29.2% (inactive)
same,inhibition,[7]; [18],101% and 47.2%
same,inhibition,[7]; [19],109% and 98.7%
same,inhibition,[8]; [26],121% and 109%
same,inhibition,[8]; at 0.5 µM,90.3% (active) and 56.4% (inactive)
same,inhibition,[8]; [27],127% and 128%
same,inhibition,[9]; at 0.5 µM,101% (active) and 33.3% (inactive)
same,inhibition,[9]; [28],102% and 30.8%
same,inhibition,[9]; [29],99.8% and 22.1%
same,inhibition,[10]; at 0.5 µM,96.5% (active) and 85.3% (active)
same,inhibition,[10]; [30],95.5% and 73.9%
same,inhibition,[10]; [31],96.9% and 90.9%
same,inhibition,"[10]; single agent, at 0.05 µM",93.3% and 52.8%
same,inhibition,"[10]; single agent, at 5 µM",98.9% and 97.5%
CC(C)(C)c1cnc(CSc2cnc(NC(=O)C3CCNCC3)s2)o1,liver cell % of control,[2],42.1% and 45.4% and 53.6%
same,parasite % of control,[2],0.331% (inactive) and 0.54% (inactive) and 1.3% (active)
Cc1[nH]c(/C=C2\C(=O)Nc3ccc(S(=O)(=O)N(C)c4cccc(Cl)c4)cc32)c(C)c1C(=O)N1CCN(C)CC1,parasite load remaining,[1],38.5% (inactive)
same,viability,[1],69.6%
O=C1NC(=O)/C(=C/c2ccc3c(c2)OC(F)(F)O3)S1,parasite load remaining,[1],45.5% (inactive)
same,viability,[1],93.8%
same,inhibition,[14],-5% (inactive)
same,fluorescence ratio (interference),[15],1 (inactive)
same,z-score,[16],-0.34 (inactive)
CC(C)=CC[C@@H](O)C1=CC(=O)c2c(O)ccc(O)c2C1=O,parasite load remaining,[1],4.44% (active)
same,viability,[1],99.5%
same,z-score,[16],-2.24 (inactive)
